# Measurements reported in PubChem BioAssay (EPA / NIEHS).
# “And” between values parts separate entries of the source, which are not always exact repeats. Identical values can stand only once. Results filed as inconclusive are left out. More than one record can exist for a structure, and the calls need not agree. The source made the active and inactive calls. How the source made its calls, unless noted: active means hit-call score of the fitted dose curve at least 0.9, where 1 is the maximum; inactive means score below 0.9.
# Key:
# [1] = ATG_NFI_CIS: Attagene CIS-FACTORIAL HepG2 Assay for human Nuclear Factor I (NFI) (AID 2282989); details: HepG2 cis-regulatory reporter, NFI response element transcription; actives raise or lower the signal
# Method in brief: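 Cells: human liver HepG2, transiently transfected with promoter-regulated reporter transcription units. Exposure 24 h. Detection: fluorescent RT-PCR products separated by capillary electrophoresis, normalised to DMSO negative control.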
# [2] = biological target: Myc proto-oncogene protein (Homo sapiens) (UniProt P01106); experiment: ATG_Myc_CIS: Attagene CIS-FACTORIAL HepG2 Assay for human Myelocytomatosis (Myc) Proto-Oncogene Transcription Factor (AID 2282990); details: HepG2, Attagene cis-reporter transcription factor activity; actives raise or lower the signal
# Myc proto-oncogene protein (Homo sapiens), sequence (P01106 whole entry, looked up): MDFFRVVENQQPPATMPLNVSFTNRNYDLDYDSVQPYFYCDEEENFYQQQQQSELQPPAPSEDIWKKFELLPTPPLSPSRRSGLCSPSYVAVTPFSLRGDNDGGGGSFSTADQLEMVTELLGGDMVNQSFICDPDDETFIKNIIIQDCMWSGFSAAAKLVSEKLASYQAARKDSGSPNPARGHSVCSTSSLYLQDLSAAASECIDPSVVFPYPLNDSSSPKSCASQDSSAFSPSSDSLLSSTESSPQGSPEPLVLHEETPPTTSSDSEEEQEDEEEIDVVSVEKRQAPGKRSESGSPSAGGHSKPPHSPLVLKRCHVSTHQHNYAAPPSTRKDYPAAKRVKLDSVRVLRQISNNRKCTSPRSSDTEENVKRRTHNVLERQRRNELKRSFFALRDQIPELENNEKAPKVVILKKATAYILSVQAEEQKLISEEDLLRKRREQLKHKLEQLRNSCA
# Method in brief: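 Transiently transfected HepG2 cells bearing cis-promoter reporter units for endogenous transcription factors; 24 h exposure. Reporter mRNA measured by RT-PCR, 6-FAM primer extension, HpaI cut and capillary electrophoresis; bidirectional fit relative to DMSO.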
# [3] = ATG_NF_kB_CIS: Attagene CIS-FACTORIAL HepG2 Assay for human Nuclear Factor Kappa B (NF-kB) (AID 2282991); details: HepG2 Attagene cis-factorial NF-kB reporter mRNA; actives raise or lower the signal
# Method in brief: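 Endogenous transcription factor activity in HepG2 was captured via cis-regulated reporter constructs; after 24 h dosing, reporter mRNA was reverse-transcribed, amplified, fluorescently labelled and sized by capillary electrophoresis, with activity fitted bidirectionally relative to DMSO.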
# [4] = ATG_NRF2_ARE_CIS: Attagene CIS-FACTORIAL HepG2 Assay for human Nuclear Factor Erythroid 2 Related Factor 2 (NFR2) response to Antioxidant Response Elements (ARE) (AID 2282992); details: HepG2 Attagene ARE/NRF2 reporter, transcription factor activity; actives raise or lower the signal;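 on AC50: reporter mRNA level measured by RT-PCR and capillary electrophoresis fluorescence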
# Method in brief: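 Fluorescence intensity of reporter-specific cDNA fragments, separated by capillary electrophoresis, reflects mRNA induction in transfected HepG2 cells at 24 h. Activity is fitted bidirectionally, DMSO serving as baseline.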
# [5] = ATG_Oct_MLP_CIS: Attagene CIS-FACTORIAL HepG2 Assay for human Octamer-Binding Transcription Factor (Oct) (AID 2282993); details: HepG2 Attagene cis-factorial Oct reporter, mRNA; actives raise or lower the signal
# Method in brief: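 HepG2, transient MRTU transfection, cis promoter elements; 24 h dosing; RT-PCR/CE fluorescence read-out of reporter mRNA; fit both directions vs DMSO.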
# [6] = biological target: Cellular tumor antigen p53 (Homo sapiens) (UniProt P04637); experiment: ATG_p53_CIS: Attagene CIS-FACTORIAL HepG2 Assay for human p53 Transcription Factor (AID 2282994); details: HepG2 p53 cis-element reporter, Attagene mRNA; actives raise or lower the signal
# Cellular tumor antigen p53 (Homo sapiens), sequence (P04637 whole entry, looked up): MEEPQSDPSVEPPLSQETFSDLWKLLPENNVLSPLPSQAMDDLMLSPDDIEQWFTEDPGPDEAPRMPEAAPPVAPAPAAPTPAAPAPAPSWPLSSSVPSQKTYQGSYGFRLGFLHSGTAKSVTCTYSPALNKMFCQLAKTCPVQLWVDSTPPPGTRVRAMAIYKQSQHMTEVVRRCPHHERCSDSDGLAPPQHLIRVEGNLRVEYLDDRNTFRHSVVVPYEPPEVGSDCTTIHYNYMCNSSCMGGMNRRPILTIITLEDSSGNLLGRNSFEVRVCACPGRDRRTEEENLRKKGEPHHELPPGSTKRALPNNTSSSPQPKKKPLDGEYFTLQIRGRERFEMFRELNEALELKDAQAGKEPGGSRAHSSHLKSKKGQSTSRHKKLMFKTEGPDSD
# Method in brief: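 Transiently transfected HepG2 (multiple cis reporter transcription units); exposure 24 h; reporter RNA via RT-PCR, 6-FAM extension, 2 h HpaI digest at 37 C, CE detection; DMSO baseline.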
# [7] = BSK_3C_TissueFactor: BioMAP Diversity Plus: 3C Assay for Tissue Factor Biomarker Activity (AID 2282997); details: BioMAP 3C HUVEC, tissue factor biomarker readout; actives raise or lower the signal
# Method in brief: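 After a 24 h chemical exposure of primary human umbilical vein endothelial cells, Tissue Factor levels were quantified by ELISA.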
# [8] = BSK_3C_uPAR: BioMAP Diversity Plus: 3C Assay for Urokinase-type plasminogen activator receptor (uPAR) Biomarker Activity (AID 2282998); details: BioMAP 3C HUVEC, uPAR biomarker ELISA; actives raise or lower the signal
# Method in brief: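 A multiplexed primary-cell system built on human umbilical vein endothelium was used, with chemical present for 24 h before reading. Cell-surface uPAR was detected by ELISA; signal change in either direction counted against DMSO.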
# [9] = BSK_3C_VCAM1: BioMAP Diversity Plus: 3C Assay for Vascular cell adhesion molecule 1 (VCAM1) Biomarker Activity (AID 2282999); details: BioMAP 3C HUVEC, VCAM1 ELISA, cytokine-stimulated; actives raise or lower the signal
# Method in brief: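 HUVEC primary cells, 24 h compound exposure; VCAM-1 by ELISA; gain/loss of signal fitted bidirectionally vs DMSO baseline.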
# [10] = BSK_4H_Eotaxin3: BioMAP Diversity Plus: 4H Assay for Eotaxin 3 Biomarker Activity (AID 2283000); details: primary human endothelial cells (HUVEC); actives raise or lower the signal;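 on outcome: CCL26 protein level quantified by ELISA in parallel with SRB cytotoxicity check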
# Method in brief: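 Chemicals were added to human umbilical vein endothelium cultures, and Eotaxin-3 was quantified by ELISA at 24 h. Values were derived by bidirectional fitting with DMSO serving as negative control and activity baseline.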
# [11] = biological target: human Peroxisome Proliferator-activated Receptor delta (PPARd), PPARD (gene 5467) (UniProt Q03181); experiment: ATG_PPARd_TRANS: Attagene TRANS-FACTORIAL HepG2 Assay for human Peroxisome Proliferator-activated Receptor delta (PPARd) (AID 2283002; active means hit-call score of the fitted dose curve at least 0.9, where 1 is the maximum)
# human Peroxisome Proliferator-activated Receptor delta (PPARd), PPARD (gene 5467), sequence (Q03181 whole entry, looked up, the tested form may be a part): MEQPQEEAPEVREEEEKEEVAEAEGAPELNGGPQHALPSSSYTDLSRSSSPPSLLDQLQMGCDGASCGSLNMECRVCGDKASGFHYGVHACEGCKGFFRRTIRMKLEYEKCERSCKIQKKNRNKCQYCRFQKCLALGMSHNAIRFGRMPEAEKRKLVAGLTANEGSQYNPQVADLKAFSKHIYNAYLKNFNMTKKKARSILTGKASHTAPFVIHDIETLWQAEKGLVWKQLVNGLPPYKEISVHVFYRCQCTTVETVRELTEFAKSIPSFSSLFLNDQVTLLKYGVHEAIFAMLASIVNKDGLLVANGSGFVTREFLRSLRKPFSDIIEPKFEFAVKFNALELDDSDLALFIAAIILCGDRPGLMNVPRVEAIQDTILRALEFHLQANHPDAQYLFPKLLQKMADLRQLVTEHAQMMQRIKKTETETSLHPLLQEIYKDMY
# Method in brief: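 HepG2 cells transiently transfected with GAL4-UAS multiplexed reporter units driven by exogenous chimeric NR-GAL4 proteins; 24 h compound exposure. Reporter mRNA measured by RT-PCR, 6-FAM primer extension, HpaI digestion and capillary electrophoresis; gain of signal fitted relative to DMSO.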
# [12] = read-out: Intercellular Adhesion Molecule 1 (ICAM1), ICAM1 (gene 3383); experiment: BSK_3C_ICAM1: BioMAP Diversity Plus: 3C Assay for Intercellular Adhesion Molecule 1 (ICAM1) Biomarker Activity (AID 2283003); details: primary human endothelial cells (HUVEC); actives raise or lower the signal
# Method in brief: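 ELISA read-out of ICAM-1; HUVEC (primary human), 3C system, 24 h post-dosing; bidirectional fit vs DMSO baseline.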
# [13] = BSK_3C_Proliferation: Cell Proliferation Assessment in the BioMAP Diversity Plus: 3C Assay (AID 2283006); details: primary human endothelial cells (HUVEC);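 on AC50: potency may reflect either rise or fall in cell number versus DMSO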
# Method in brief: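 HUVEC, sub-confluent; 48 h chemical exposure; 10% TCA fix, 0.1% SRB stain, A560 total protein. Gain or loss of signal fitted both directions vs DMSO control.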
# [14] = biological target: Peroxisome proliferator-activated receptor gamma (Homo sapiens) (UniProt P37231); experiment: ATG_PPARg_TRANS: Attagene TRANS-FACTORIAL HepG2 Assay for human Peroxisome Proliferator-activated Receptor-gamma (PPARg) (AID 2283007; active means hit-call score of the fitted dose curve at least 0.9, where 1 is the maximum)
# Peroxisome proliferator-activated receptor gamma (Homo sapiens), sequence (P37231 whole entry, looked up, the tested form may be a part): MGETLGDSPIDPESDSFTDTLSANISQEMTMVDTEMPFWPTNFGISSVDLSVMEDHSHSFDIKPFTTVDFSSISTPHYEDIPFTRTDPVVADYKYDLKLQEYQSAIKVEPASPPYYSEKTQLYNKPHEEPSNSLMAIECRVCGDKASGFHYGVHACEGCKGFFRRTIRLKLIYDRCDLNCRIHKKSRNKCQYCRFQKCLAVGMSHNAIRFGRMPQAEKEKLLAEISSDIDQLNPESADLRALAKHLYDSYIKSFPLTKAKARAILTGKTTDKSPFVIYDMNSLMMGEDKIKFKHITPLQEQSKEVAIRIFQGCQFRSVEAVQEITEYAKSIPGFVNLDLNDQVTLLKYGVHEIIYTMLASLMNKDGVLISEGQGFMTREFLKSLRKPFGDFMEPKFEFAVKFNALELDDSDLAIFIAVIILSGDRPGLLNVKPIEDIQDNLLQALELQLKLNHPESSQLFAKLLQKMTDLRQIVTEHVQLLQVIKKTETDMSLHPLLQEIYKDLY
# Method in brief: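 A TRANS-format multiplexed reporter assay measures activity of an exogenous chimeric NR-Gal4 protein in HepG2 cells. After 24 h of chemical exposure, reporter transcripts are amplified, fluorescently labelled and sized by capillary electrophoresis, with gain of signal scored against DMSO.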
# [15] = biological target: Nuclear receptor subfamily 1 group I member 2 (Homo sapiens) (UniProt O75469); experiment: ATG_PXR_TRANS: Attagene TRANS-FACTORIAL HepG2 Assay for human Pregnane X Receptor (PXR) (AID 2283008; active means hit-call score of the fitted dose curve at least 0.9, where 1 is the maximum)
# Nuclear receptor subfamily 1 group I member 2 (Homo sapiens), sequence (O75469 whole entry, looked up, the tested form may be a part): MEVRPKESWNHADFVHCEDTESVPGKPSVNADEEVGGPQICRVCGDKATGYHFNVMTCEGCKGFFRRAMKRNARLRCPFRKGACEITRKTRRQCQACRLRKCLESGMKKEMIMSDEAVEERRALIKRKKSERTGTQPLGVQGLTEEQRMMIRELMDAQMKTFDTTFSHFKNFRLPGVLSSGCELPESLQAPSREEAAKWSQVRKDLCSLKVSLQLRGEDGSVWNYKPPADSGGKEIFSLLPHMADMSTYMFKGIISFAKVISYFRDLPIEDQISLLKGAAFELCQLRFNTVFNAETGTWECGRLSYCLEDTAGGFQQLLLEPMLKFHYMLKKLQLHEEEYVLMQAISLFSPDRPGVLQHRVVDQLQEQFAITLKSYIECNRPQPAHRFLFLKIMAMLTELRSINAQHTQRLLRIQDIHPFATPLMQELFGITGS
# Method in brief: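 Transient HepG2 transfectants carrying multiplexed reporter transcription units; PXR activity read through a Gal4 chimera. 24 h exposure. RT-PCR/CE fluorescence; upward curve fit referenced to DMSO.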
# [16] = biological target: human RAR-related Orphan Receptor beta (RORb), RORB (gene 6096) (UniProt Q92753); experiment: ATG_RORb_TRANS: Attagene TRANS-FACTORIAL HepG2 Assay for human RAR-related Orphan Receptor beta (RORb) (AID 2283010; active means hit-call score of the fitted dose curve at least 0.9, where 1 is the maximum)
# human RAR-related Orphan Receptor beta (RORb), RORB (gene 6096), sequence (Q92753 whole entry, looked up, the tested form may be a part): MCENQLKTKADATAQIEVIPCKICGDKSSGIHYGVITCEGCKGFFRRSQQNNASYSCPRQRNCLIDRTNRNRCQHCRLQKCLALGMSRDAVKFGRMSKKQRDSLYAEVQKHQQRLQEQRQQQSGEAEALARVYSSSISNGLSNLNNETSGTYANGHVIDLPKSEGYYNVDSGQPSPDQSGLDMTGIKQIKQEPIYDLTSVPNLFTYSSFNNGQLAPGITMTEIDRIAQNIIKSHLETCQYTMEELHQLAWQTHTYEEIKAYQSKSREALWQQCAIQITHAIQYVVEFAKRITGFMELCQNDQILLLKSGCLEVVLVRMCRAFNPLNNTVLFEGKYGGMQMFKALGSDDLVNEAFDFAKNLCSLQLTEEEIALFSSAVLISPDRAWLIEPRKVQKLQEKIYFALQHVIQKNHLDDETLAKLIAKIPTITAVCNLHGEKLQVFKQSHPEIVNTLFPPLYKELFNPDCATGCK
# Method in brief: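 HepG2, transient MRTU transfection (GAL4-UAS reporters, exogenous NR-Gal4 chimeras); 24 h compound exposure; total RNA → RT-PCR → 6-FAM primer extension → HpaI digest → CE fluorescence. Positive direction vs DMSO baseline.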
# [17] = biological target: human Retinoic Acid Receptor beta (RARb), RARB (gene 5915) (UniProt P10826); experiment: ATG_RARb_TRANS: Attagene TRANS-FACTORIAL HepG2 Assay for human Retinoic Acid Receptor beta (AID 2283004; active means hit-call score of the fitted dose curve at least 0.9, where 1 is the maximum)
# human Retinoic Acid Receptor beta (RARb), RARB (gene 5915), sequence (P10826 whole entry, looked up): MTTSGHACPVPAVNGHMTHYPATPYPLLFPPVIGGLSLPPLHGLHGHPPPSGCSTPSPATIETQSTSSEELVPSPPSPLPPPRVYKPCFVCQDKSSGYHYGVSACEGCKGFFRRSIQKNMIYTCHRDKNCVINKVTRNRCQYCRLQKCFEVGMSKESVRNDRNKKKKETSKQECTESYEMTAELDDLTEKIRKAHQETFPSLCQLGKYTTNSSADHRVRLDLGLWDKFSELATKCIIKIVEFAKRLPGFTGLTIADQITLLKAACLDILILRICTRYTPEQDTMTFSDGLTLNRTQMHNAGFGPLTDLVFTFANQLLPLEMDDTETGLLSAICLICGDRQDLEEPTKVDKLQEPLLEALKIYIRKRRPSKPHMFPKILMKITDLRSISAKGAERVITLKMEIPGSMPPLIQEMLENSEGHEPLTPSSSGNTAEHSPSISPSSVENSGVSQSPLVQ
# Method in brief: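 Transient transfection of HepG2 with multiple reporter units → chemical dosing, 24 h → total RNA isolation → RT with oligo(dT) → reporter-specific PCR, 6-FAM primer extension, HpaI digest → capillary electrophoresis. Positive direction vs DMSO control.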
# [18] = biological target: Retinoic acid receptor alpha (Homo sapiens) (UniProt P10276); experiment: ATG_RARa_TRANS: Attagene TRANS-FACTORIAL HepG2 Assay for human Retinoic Acid Receptor alpha (RARa) (AID 2283005; active means hit-call score of the fitted dose curve at least 0.9, where 1 is the maximum;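 on AC50: potency for increased reporter signal meaning RARa activation over DMSO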)
# Retinoic acid receptor alpha (Homo sapiens), sequence (P10276 whole entry, looked up, the tested form may be a part): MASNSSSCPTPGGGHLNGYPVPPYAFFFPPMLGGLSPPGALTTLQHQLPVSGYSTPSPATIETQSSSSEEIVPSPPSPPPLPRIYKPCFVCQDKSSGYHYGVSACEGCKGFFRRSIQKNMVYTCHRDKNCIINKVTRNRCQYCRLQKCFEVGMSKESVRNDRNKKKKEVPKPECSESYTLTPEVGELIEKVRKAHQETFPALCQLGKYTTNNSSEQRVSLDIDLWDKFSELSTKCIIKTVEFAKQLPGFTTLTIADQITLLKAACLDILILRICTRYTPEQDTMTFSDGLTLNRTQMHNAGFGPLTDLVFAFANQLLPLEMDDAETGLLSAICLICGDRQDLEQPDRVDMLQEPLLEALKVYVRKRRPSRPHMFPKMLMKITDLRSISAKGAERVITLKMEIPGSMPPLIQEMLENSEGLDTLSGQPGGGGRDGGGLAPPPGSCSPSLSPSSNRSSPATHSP
# Method in brief: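 HepG2 transiently transfected with multiplex GAL4-UAS reporter units including a human RARa–GAL4 chimera; 24 h compound exposure. Reporter mRNA quantified by RT-PCR, 6-FAM labeling and capillary electrophoresis; gain of signal versus DMSO.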
# [19] = biological target: human Retinoic Acid Receptor gamma (RARg), RARG (gene 5916) (UniProt P13631); experiment: ATG_RARg_TRANS: Attagene TRANS-FACTORIAL HepG2 Assay for human Retinoic Acid Receptor gamma (RARg) (AID 2283009; active means hit-call score of the fitted dose curve at least 0.9, where 1 is the maximum)
# human Retinoic Acid Receptor gamma (RARg), RARG (gene 5916), sequence (P13631 whole entry, looked up, the tested form may be a part): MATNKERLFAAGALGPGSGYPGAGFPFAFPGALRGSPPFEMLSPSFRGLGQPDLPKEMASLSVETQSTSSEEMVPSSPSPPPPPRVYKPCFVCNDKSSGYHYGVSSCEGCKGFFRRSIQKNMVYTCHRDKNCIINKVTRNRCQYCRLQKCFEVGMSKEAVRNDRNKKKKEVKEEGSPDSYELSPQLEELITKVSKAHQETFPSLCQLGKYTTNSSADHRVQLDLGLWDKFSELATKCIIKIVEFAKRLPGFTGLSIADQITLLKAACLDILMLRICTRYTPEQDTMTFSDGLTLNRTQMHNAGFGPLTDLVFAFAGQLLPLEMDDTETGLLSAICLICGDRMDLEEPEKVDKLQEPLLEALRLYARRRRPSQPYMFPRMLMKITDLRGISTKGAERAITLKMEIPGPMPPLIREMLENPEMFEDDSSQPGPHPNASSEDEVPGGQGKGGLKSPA
# Method in brief: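 Readout: reporter transcript levels via RT-PCR, 6-FAM primer-extension labelling, HpaI digestion and capillary electrophoresis. Cells: HepG2 carrying transfected RARg-GAL4 chimera plus UAS reporter set. Dosing 24 h; DMSO negative control.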
structure (smiles),measurement,setting,value
CNC(=O)ON=C(C)SC,outcome,[1],inactive
same,outcome,[2],inactive
same,outcome,[3],inactive
same,outcome,[4],inactive
same,outcome,[5],inactive
same,outcome,[6],inactive
same,outcome,[7],inactive
same,outcome,[8],inactive
same,outcome,[9],inactive
same,outcome,[10],inactive
same,outcome,[11],inactive
same,outcome,[12],inactive
same,outcome,[13],inactive
same,outcome,[14],inactive
same,outcome,[15],inactive
same,outcome,[16],inactive
O=[N+]([O-])c1cc(C(F)(F)F)c(Cl)c([N+](=O)[O-])c1Nc1ncc(C(F)(F)F)cc1Cl,outcome,[1],inactive
same,outcome,[2],inactive
same,AC50,[3],11.9 µM (active)
same,outcome,[3],inactive
same,AC50,[4],2.7 µM (active)
same,outcome,[4],inactive
same,outcome,[5],inactive
same,AC50,[7],1.16 µM (active) and 2.68 µM (active)
same,AC50,[8],1.05 µM (active) and 3.18 µM (active)
same,AC50,[9],1.46 µM (active) and 2.82 µM (active)
same,AC50,[10],1.39 µM (active) and 3.07 µM (active)
same,outcome,[11],inactive
same,AC50,[12],3.09 µM (active) and 3.8 µM (active)
same,outcome,[17],inactive
same,outcome,[18],inactive
same,AC50,[13],589 nM (active) and 1.47 µM (active)
same,AC50,[14],0.651 µM (active)
same,outcome,[14],inactive
same,AC50,[15],2.86 µM (active)
same,outcome,[15],inactive
same,outcome,[19],inactive
same,outcome,[16],inactive
CC(C)N(C(=O)SCC(Cl)=C(Cl)Cl)C(C)C,outcome,[1],inactive
same,outcome,[2],inactive
same,outcome,[3],inactive
same,AC50,[4],13.5 µM (active)
same,AC50,[5],24.7 µM (active)
same,outcome,[6],inactive
same,AC50,[7],32.9 µM (active)
same,AC50,[8],32.2 µM (active)
same,AC50,[9],35.5 µM (active)
same,AC50,[10],32 µM (active)
same,outcome,[11],inactive
same,AC50,[12],30.9 µM (active)
same,outcome,[17],inactive
same,outcome,[18],inactive
same,AC50,[13],34.7 µM (active)
same,outcome,[15],inactive
same,outcome,[19],inactive
CC1(C(=O)Nc2ccc(O)c(Cl)c2Cl)CCCCC1,outcome,[1],inactive
same,outcome,[2],inactive
same,outcome,[3],inactive
same,AC50,[4],8.84 µM (active)
same,AC50,[5],22.2 µM (active)
same,outcome,[6],inactive
same,outcome,[7],inactive
same,outcome,[8],inactive
same,outcome,[9],inactive
same,outcome,[10],inactive
same,outcome,[11],inactive
same,outcome,[12],inactive
same,outcome,[13],inactive
same,AC50,[14],50 µM (active)
same,AC50,[15],9.83 µM (active)
CC(C1CC1)C(O)(Cn1cncn1)c1ccc(Cl)cc1 (stereo unspecified),outcome,[1],inactive
same,outcome,[2],inactive
same,outcome,[3],inactive
same,outcome,[4],inactive
same,outcome,[5],inactive
same,outcome,[6],inactive
same,outcome,[7],inactive
same,outcome,[8],inactive
same,outcome,[9],inactive
same,outcome,[10],inactive
same,outcome,[11],inactive
same,outcome,[12],inactive
same,outcome,[17],inactive
same,outcome,[18],inactive
same,outcome,[13],inactive
same,outcome,[14],inactive
same,outcome,[15],inactive
same,outcome,[19],inactive
same,outcome,[16],inactive
COP(=O)(OC)C(O)C(Cl)(Cl)Cl (stereo unspecified),outcome,[1],inactive
same,outcome,[2],inactive
same,outcome,[3],inactive
same,AC50,[4],29.9 µM (active)
same,AC50,[5],50 µM (active)
same,AC50,[6],9.92 µM (active)
same,outcome,[7],inactive
same,outcome,[8],inactive
same,outcome,[9],inactive
same,outcome,[10],inactive
same,outcome,[11],inactive
same,outcome,[12],inactive
same,outcome,[17],inactive
same,AC50,[18],78.9 µM (active)
same,outcome,[13],inactive
same,AC50,[14],72.2 µM (active)
same,outcome,[15],inactive
same,outcome,[19],inactive
same,outcome,[16],inactive
CON=C(C(=O)OC)c1ccccc1CON=C(C)c1cccc(C(F)(F)F)c1,outcome,[1],inactive
same,outcome,[2],inactive
same,AC50,[3],73.1 µM (active)
same,AC50,[4],15.7 µM (active)
same,AC50,[5],13.5 µM (active)
same,outcome,[6],inactive
same,outcome,[7],inactive
same,outcome,[8],inactive
same,outcome,[9],inactive
same,AC50,[10],2.78 µM (active)
same,outcome,[11],inactive
same,outcome,[12],inactive
same,outcome,[17],inactive
same,outcome,[18],inactive
same,AC50,[13],1.58 µM (active)
same,AC50,[14],50 µM (active)
same,outcome,[15],inactive
same,outcome,[19],inactive
